± gives the standard deviation of the averaged measurements. The full ranking holds about 25,000 sequences; the median of “ln(normalized median fluorescence intensity)” is about 8.6, and the highest 2% start at about 10. Only a selection was taken, and the highest values are over-represented in it overall.

Data on 57 sequences can be found in the supplement of paper PMC11417369.

This test relates to PfAP2-EXP AP2 domain (GST-tagged). Nature of the test: gcPBM binding intensity (ln(normalized median fluorescence intensity)); higher = stronger DNA binding. In outline: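 An Agilent 4 × 180k array carrying primer-extended double-stranded 36-bp intergenic genomic probes and negative controls received GST-tagged P. falciparum DNA-binding domains expressed in E. coli, about 25 μg on average, for 1 h. The binding buffer contained 1× PBS, 1% milk, 0.2 mg/ml BSA, 0.5% salmon testes DNA and 0.03% Triton X-100. Binding intensity is the top Masliner-normalised natural-log median intensity across replicate spots of either probe orientation, read after Alexa488 anti-GST antibody staining and a 488 nm scan.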
“AATATAAAATCAAGAAATTAAAAAAAAACAGAAAAC [CACACA_negctrl_site1004]”: the “gcPBM binding intensity (ln)” value was 8.93 ± 0.49.

“CTAACAACCAAACGCACACACACAAAAAAAAAAATA [CACACA_site400]”: the “gcPBM binding intensity (ln)” value turned out to be 8.48 ± 0.42.

For the sequence “AATATTTTCTGTAATACTTCTTTTCAATTTATTTCG [CACACA_negctrl_site1390]”, the “gcPBM binding intensity (ln)” value was 8.76 ± 0.45.

Consider “TAAATACATAAATACACACACATATATATATATATA [CACACA_site5549]”, for which the “gcPBM binding intensity (ln)” value came out at 10.2 ± 0.35.

“ATACACACATATATGTGTACATATACATATATATAT [XGTACX_site6744]”: the “gcPBM binding intensity (ln)” value came to 9.53 ± 0.32.

For “TATTCCCCCCAACACACACACACACCGACATACCAC [CACACA_site8723]”, the “gcPBM binding intensity (ln)” value amounted to 10.2 ± 0.23.

Regarding “TACAATTGTAAAGGCGCACACATATATATATATATA [CACACA_site1392]”, the “gcPBM binding intensity (ln)” value stood at 10.3 ± 0.59.

For the sequence “ACACAAGCACACAAATGTACATATATATATATATAT [XGTACX_site5146]”, the “gcPBM binding intensity (ln)” value was 10.2 ± 0.13.

For “TTAATACTTTTTTCTGTACACACTTGATTTACTATA [CACACA_site2799]”, the “gcPBM binding intensity (ln)” value amounted to 8.95 ± 0.44.

Take “ACACATACATACATATGTACATATATACATATATAC [XGTACX_site5559]”: the “gcPBM binding intensity (ln)” value stood at 8.84 ± 0.26.

“CATATTTTATTATATACATGCAATTTTAATATATAT [TGCATGCA_site544]”: the “gcPBM binding intensity (ln)” value is 8.59 ± 0.25.

As for TTTTTGTTATTATGTGTGCACATATATATATATATA, the “gcPBM binding intensity (ln)” value was found to be 10.3 ± 0.4.

In the case of “ATTTATTGACTATTTACACACATATTTATTATAATA [CACACA_site1624]”, the “gcPBM binding intensity (ln)” value is 8.9 ± 0.52.

As to “AACATATATATAATATGTACATAATATATATAAATG [XGTACX_site1161]”, the “gcPBM binding intensity (ln)” value turned out to be 8.52 ± 0.3.

In the case of “TATATATATATATATGCATGTACATATATTTGTTAT [TGCATGCA_site379]”, the “gcPBM binding intensity (ln)” value came out at 10.3 ± 0.17.

For the sequence “ATATATATATATATATGTACATATTTTATAACTGTA [XGTACX_site5395]”, the “gcPBM binding intensity (ln)” value was determined as 10.2 ± 0.33.

With ATTATTAATAATTGTGTGCACAAATATTTATATGCT, the “gcPBM binding intensity (ln)” value was found to be 8.86 ± 0.092.

In the case of “TTTTAAAGCATATCATATAAAGAACATGACATAGGA [CACACA_negctrl_site630]”, the “gcPBM binding intensity (ln)” value stood at 8.61 ± 0.33.

With “ATATATATATTAAATACACACATTTTTGATTAGGTT [CACACA_site3119]”, the “gcPBM binding intensity (ln)” value amounted to 9.405 ± 0.078.

Take “ATAAAAAATATCACATAAAATAAAAAAAGAAAGGAT [XGTACX_negctrl_site294]”: the “gcPBM binding intensity (ln)” value was 9.06 ± 0.52.

As to “TTAATAACGTAATGTAAATGTTTCATACCCTTTTTT [CACACA_negctrl_site988]”, the “gcPBM binding intensity (ln)” value worked out at 8.36 ± 0.43.

“AAGATATGAGGGAATACACACATATTTATATTTATA [CACACA_site6846]”: the “gcPBM binding intensity (ln)” value turned out to be 8.26 ± 0.38.

On to “TGTATTATATATGTGTGTACATATTTTTTTTTTTTT [XGTACX_site3351]”, for which the “gcPBM binding intensity (ln)” value is 8.47 ± 0.34.

For “AAAAAATACATCAAAAGAAACATATATATATATATA [GTGCAC_negctrl_site719]”, the “gcPBM binding intensity (ln)” value worked out at 10.2 ± 0.67.

With “AAATAAATAAATATACGTACATATATATAATATATA [XGTACX_site5124]”, the “gcPBM binding intensity (ln)” value amounted to 8.52 ± 0.15.

Take “TTTATATATATAAATATGTAGATAACAATATTCTGA [TGCATGCA_negctrl_site554]”: the “gcPBM binding intensity (ln)” value amounted to 8.16 ± 0.44.

“AAGAATATTATAAACACACACTTTATAAAGAATTAT [CACACA_site4241]”: the “gcPBM binding intensity (ln)” value came to 8.51 ± 0.52.

Turning to “AAAAGTCTTCAAATTTGTACATATATATATATATAT [XGTACX_site3404]”, the “gcPBM binding intensity (ln)” value came out at 10.29 ± 0.092.

In the case of “CATTATAAGAAACACACACACATATATATATATATA [CACACA_site1051]”, the “gcPBM binding intensity (ln)” value came out at 10.2 ± 0.47.

With “AAAAAAAAAAAAAAAAGTACAAAAAGGAGAAAGATA [XGTACX_site7862]”, the “gcPBM binding intensity (ln)” value amounted to 8.9 ± 0.47.

“TATAAATATAAATACACACACACACGCCAAAGCGTA [CACACA_site6181]”: the “gcPBM binding intensity (ln)” value is 8.49 ± 0.36.

Regarding “ACATATTAATTATAAAGTACATATATATATATATAT [XGTACX_site4540]”, the “gcPBM binding intensity (ln)” value turned out to be 10.3 ± 0.18.

For the sequence “TGAACAGACGAGCACACACACACATATATATATATA [CACACA_site1019]”, the “gcPBM binding intensity (ln)” value is 10.2 ± 0.26.

Consider “TATGTAATGTTTACAACACACAAATTATAAATACAA [CACACA_site1771]”, for which the “gcPBM binding intensity (ln)” value came out at 8.38 ± 0.4.

In the case of “AAACGATCTCGATGTTGTACACATTTATATAGAAAC [XGTACX_site4373]”, the “gcPBM binding intensity (ln)” value came out at 8.86 ± 0.4.

“AAAAAAAATATAATATGTACATATCTATATATCAAC [XGTACX_site4881]”: the “gcPBM binding intensity (ln)” value was 8.55 ± 0.38.

Take “TAAATATATATATACACACACATACACAAAAAAAAA [CACACA_site3580]”: the “gcPBM binding intensity (ln)” value stood at 8.73 ± 0.42.

“ATCAAAAATGTTATATATATATATATATATATATAT [TGCATGCA_negctrl_site71]”: the “gcPBM binding intensity (ln)” value was determined as 10.2 ± 0.45.

For “CATAGATACATACACGCACACACATATATATATATA [CACACA_site13]”, the “gcPBM binding intensity (ln)” value was 9.97 ± 0.36.

“TATATTTATTTATACACATGCATATTTTAAGGGCTC [TGCATGCA_site885]”: the “gcPBM binding intensity (ln)” value came to 8.72 ± 0.4.

On to “ATATATATATATGTATGTACATATTTTTTTTAACAC [XGTACX_site8475]”, for which the “gcPBM binding intensity (ln)” value is 9.93 ± 0.4.

For the sequence “TATACATATACATATACACACACACCCATAAATAAA [CACACA_site8372]”, the “gcPBM binding intensity (ln)” value turned out to be 9.05 ± 0.38.

For “CGAACAAACAAATAAACACACAAAAAAAGATATATA [CACACA_site6944]”, the “gcPBM binding intensity (ln)” value is 8.72 ± 0.57.

As for “AAAATAATTGTTTACACACCCATTTGTAATTTTACC [CACACA_site3614]”, the “gcPBM binding intensity (ln)” value was determined as 8.54 ± 0.37.

Take “ATATGTGTTAAAAATGCACACAAAAAAATATACATA [CACACA_site7988]”: the “gcPBM binding intensity (ln)” value stood at 8.69 ± 0.49.

With “ATATATATATATATTGTACACACATTTATGCATATA [CACACA_site9055]”, the “gcPBM binding intensity (ln)” value was 10 ± 0.2.

Consider “TTTGAGATGTGGTGTACACAAAATTAGGTACACATC [CACACA_site5773]”, for which the “gcPBM binding intensity (ln)” value stood at 8.92 ± 0.33.

Take “AAAAAAAAAAAAAAAAAAAAAAAAAAATATATATAT [CACACA_negctrl_site271]”: the “gcPBM binding intensity (ln)” value came out at 9.795 ± 0.049.

For “TTTTTTTTTTTTTTTTTTAAACACCTCAAAAAAAAA [CACACA_negctrl_site807]”, the “gcPBM binding intensity (ln)” value is 8.04 ± 0.36.

For the sequence “TTAAAAATAATATTATGTACTAAGAATAAATATATA [XGTACX_site3100]”, the “gcPBM binding intensity (ln)” value turned out to be 8.34 ± 0.43.

“TATATATATATATATTGTACACATACATGTAGTTTT [XGTACX_site4848]”: the “gcPBM binding intensity (ln)” value turned out to be 10.2 ± 0.29.

In the case of “ATAATATCATAATATTGTACATATTTTATTTTAAAT [XGTACX_site1115]”, the “gcPBM binding intensity (ln)” value was found to be 8.36 ± 0.29.

For “AAAGTGGCCATATATTTTTTTTTTTTTTTCCTTATT [CACACA_negctrl_site485]”, the “gcPBM binding intensity (ln)” value amounted to 8.11 ± 0.53.

As for “TTTGAAATAAGCAAATGTACATTATTATTAAATATA [XGTACX_site6158]”, the “gcPBM binding intensity (ln)” value is 8.38 ± 0.32.

Turning to “TATCATATAAAACATGCACACATATGTACTCTTATA [CACACA_site9249]”, the “gcPBM binding intensity (ln)” value is 8.77 ± 0.31.

ACGGAAAAAGAAAAGGTGCATATGGACACAATATAT: the “gcPBM binding intensity (ln)” value came out at 9.35 ± 0.17.

On to “AGAAAAAAGAGGGATACACACAAACATATATTTATA [CACACA_site7122]”, for which the “gcPBM binding intensity (ln)” value was 8.81 ± 0.29.
